Compound activity as filed in PubChem BioAssay.
The list is not random: actives were taken first. Their share in the collection is about 1.7%.
beta cell repl: MIN6 beta-cell proliferation induction; MIN6 cells proliferation, ATPlite luminescence, 48 h; cells starved in 0.2% serum; 100% = growth in 10% serum; 0.29% of 330,000 active; proliferation, % at 10 µM; AID 2380;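 active = compounds whose signal lies at least 3.5 SD above the mean of all wells on their plate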;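 note: 0% = DMSO-treated cells in low-serum medium and 100% = 10% serum control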
CHT allo act: human CHT allosteric activation; CHT-expressing cells, membrane potential dye, choline EC20; hits give high values; LV-AA mutant CHT in HEK293 cells; B-score at 10 µM; AID 488977; 0.49% of 310,000 active; Q9GZV3;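 active = initial fluorescence not abnormally high and integrated response B-score, plate-corrected, over 3 SD above library mean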
Target sequence (Q9GZV3 whole entry, looked up): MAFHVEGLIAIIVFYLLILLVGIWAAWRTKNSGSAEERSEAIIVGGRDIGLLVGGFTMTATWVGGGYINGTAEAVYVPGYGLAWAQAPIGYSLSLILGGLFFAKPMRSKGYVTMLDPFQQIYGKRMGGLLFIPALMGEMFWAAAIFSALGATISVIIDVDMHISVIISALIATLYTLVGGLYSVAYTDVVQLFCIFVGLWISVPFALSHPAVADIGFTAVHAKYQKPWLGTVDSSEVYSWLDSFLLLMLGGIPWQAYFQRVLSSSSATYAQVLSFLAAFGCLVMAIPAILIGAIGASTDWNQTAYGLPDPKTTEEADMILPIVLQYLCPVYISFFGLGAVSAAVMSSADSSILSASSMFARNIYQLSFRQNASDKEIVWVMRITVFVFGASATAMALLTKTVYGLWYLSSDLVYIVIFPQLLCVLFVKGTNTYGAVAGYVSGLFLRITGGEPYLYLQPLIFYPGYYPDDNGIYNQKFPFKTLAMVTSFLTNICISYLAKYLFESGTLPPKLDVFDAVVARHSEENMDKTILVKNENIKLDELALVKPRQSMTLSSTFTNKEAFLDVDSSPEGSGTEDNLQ
CHT block: human CHT choline transport inhibition; 0.86% of 310,000 active; Q9GZV3; B-score at 10 µM; CHT-expressing cells, membrane potential dye, choline response; hits give low values; AID 488975;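 active = B-score over 3 SD under the library average, and starting fluorescence ratio not unusually high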;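 note: choline stimulus applied at its EC90 after an EC20 pre-addition; B-score computed on integrated fluorescence ratio after choline addition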
TAG inh: triacylglycerol accumulation inhibition; H9c2 cells, Nile Red lipid (TAG) fluorescence; cells loaded with 200 µM oleic acid; inhibition, % at 12.5 µM; 0.66% of 230,000 active;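 active = pattern-corrected inhibition of lipid staining of at least 50% with the nuclear-stain viability signal not falling by more than 50%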;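 note: 0% = DMSO wells and 100% = triacsin C control wells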
CHT act confirm: confirmation of human choline transporter (CHT) activators. activation, % at 10 µM. shares compounds with CHT allo act. 91% of 2,500 active. CHT-expressing cells, membrane potential dye fluorescence (FDSS); % of choline EC20–EC90 response window; HEK293 expressing CHT LV-AA mutant; choline added at its EC20;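 active = primary screen active, with duplicate mean activation above negative control mean plus 3 SD, cut at about 11% in these data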
HEK293 MP dye: CHT activator counter-screen hit in parental HEK293 cells | shares compounds with CHT allo act | membrane potential dye fluorescence (FDSS); measured after EC20 choline addition | ratio readout change at 10 µM, hits read low | 62% of 2,500 active | AID 623908;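 active = duplicate-averaged ratio beyond 3 SD from buffer wells, up or down, though filed actives are nearly all decreases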
Numbers without * were called inactive.

`CCOc1cc(NC(=O)c2ccco2)c(OCC)cc1NC(=O)c1ccco1` gave beta cell repl -2, CHT allo act 11*, CHT block inactive, CHT act confirm 21* and HEK293 MP dye inactive.
For CN1CCN(c2ccc([N+](=O)[O-])cc2NC(=O)c2cccs2)CC1 the results were beta cell repl 0, CHT allo act 6.6*, CHT block inactive, TAG inh 19, CHT act confirm 52* and HEK293 MP dye -82*.
`CC(=O)N1CCN(c2cc(N3CCCC3)c(F)cc2[N+](=O)[O-])CC1` gave beta cell repl -1, CHT allo act inactive, CHT block inactive and TAG inh 6.
For O=C(Nc1ccc(-n2cnnn2)cc1)C1CCCCC1 the results were beta cell repl -4, CHT allo act 9.1*, CHT block inactive, TAG inh -1, CHT act confirm 35* and HEK293 MP dye -33*.
For FC(F)(F)COc1nc(OCC(F)(F)F)nc(N2CCN(c3ccccc3)CC2)n1 the results were beta cell repl -1, CHT allo act 7.1*, CHT block inactive, CHT act confirm 31* and HEK293 MP dye inactive.
COCCN(CC(=O)Nc1cccc(C)c1C)C(=O)C1(c2ccc(Cl)cc2)CCC1 was read as beta cell repl -4 and TAG inh 13.
`Cc1ccc(C)c(S(=O)(=O)N2CCN(C(=O)c3cccn3C)CC2)c1` gave beta cell repl 3, CHT allo act inactive, CHT block inactive and TAG inh -5.
CC1(C)C2(C#N)C(=O)NC(=O)C12C#N (centres undefined) was read as TAG inh -7.
Screening Cc1sc2nc(CN3CCCC3)nc(N3CCN(C(=O)c4ccco4)CC3)c2c1C returned beta cell repl -2, CHT allo act 7.3*, CHT block inactive, TAG inh 27, CHT act confirm 46* and HEK293 MP dye -39*.
Screening CC(c1ccccc1)N(CCC(c1ccccc1)C1CCOC(C)(C)C1)C(=O)c1ccco1 (centres undefined) returned beta cell repl 0, CHT allo act 6.4*, CHT block inactive, CHT act confirm 34* and HEK293 MP dye inactive.
Screening CCC(C)(C)C1CCc2nc3ccccc3c(C(=O)OC(C)C(=O)Nc3c(C)n(C)n(-c4ccccc4)c3=O)c2C1 (centres undefined) returned beta cell repl -7, CHT allo act 11*, CHT block inactive, CHT act confirm 32* and HEK293 MP dye inactive.
CCn1c(SCC(=O)Nc2nccs2)nnc1-c1ccc(S(=O)(=O)N2CCCCCC2)cc1 was read as beta cell repl -3, CHT allo act inactive, CHT block inactive and TAG inh 10.
For COc1ccc2c(c1)c1ncn(CCN3CCNCC3)c(=O)c1n2C the results were beta cell repl -2, CHT allo act inactive, CHT block inactive, CHT act confirm 16* and HEK293 MP dye -20*.
`CCOc1ccc(CN(C)C(=O)CNC(=O)c2sc3ccccc3c2Cl)cc1` gave beta cell repl -4 and TAG inh -25.
For c1ccc(CN2CCN(c3nc(-c4ccccc4)nc4ccccc34)CC2)cc1 the results were beta cell repl -3, CHT allo act inactive, CHT block inactive and TAG inh -8.
`CN(C)c1ccc(/C=C/c2ccc3ccccc3[n+]2C)cc1` gave beta cell repl 0, CHT allo act inactive and CHT block inactive.
Screening CCn1c(SCCN2CCOCC2)nc2c1c(=O)n(C)c(=O)n2C returned beta cell repl -3, CHT allo act inactive, CHT block inactive, TAG inh -4, CHT act confirm 49* and HEK293 MP dye -38*.
`O=C(NNC(=O)c1ccncc1)Nc1cc(Cl)ccc1Cl` gave TAG inh 13.
For Cc1c(C)n(Cc2ccccc2)c2ncnc(NN)c12 the results were beta cell repl 2, CHT allo act inactive and CHT block inactive.
Screening COc1cccc(Cl)c1NC(=O)N1CCN(c2cc(C)nc3ccccc23)CC1 returned beta cell repl 1, CHT allo act 6.7*, CHT block inactive, TAG inh -6, CHT act confirm 42* and HEK293 MP dye -50*.
For Cc1c(C(=O)N/N=C/c2cccnc2)nnn1-c1nonc1N the results were beta cell repl -1, CHT allo act inactive, CHT block inactive, CHT act confirm 31* and HEK293 MP dye -45*.
For N=c1n(CCO)c2ccccc2n1CCN1CCCCC1 the results were beta cell repl -1, CHT allo act inactive, CHT block inactive, TAG inh -19, CHT act confirm 35* and HEK293 MP dye -34*.
For COc1ccc(CCNC(=O)CNCC(c2ccccc2)N(C)C)cc1OC (centres undefined) the results were beta cell repl -3, CHT allo act inactive and CHT block inactive.
Cc1ccc(CNC(N)=S)cc1 was read as beta cell repl -1, CHT allo act inactive, CHT block inactive and TAG inh -10.
`CCCCCc1nc(N)c(C#N)c(-c2ccco2)c1CCCC` gave beta cell repl 0, CHT allo act inactive, CHT block inactive and TAG inh -46.
Screening c1cncc(Nc2nc(-c3cccnc3)cs2)c1 returned beta cell repl 0, CHT allo act 6.9*, CHT block inactive, CHT act confirm 43* and HEK293 MP dye -45*.
COc1ccc(C(=O)CN2CCN(c3cc(C)nc4ccccc34)CC2)cc1 was read as beta cell repl -2, CHT allo act 8.5*, CHT block inactive, TAG inh -8, CHT act confirm 64* and HEK293 MP dye -78*.
Screening Cc1ccc(S(=O)(=O)N(C)CC(=O)OCC(=O)c2c(N)n(C)c(=O)n(C)c2=O)cc1 returned beta cell repl -4, CHT allo act inactive, CHT block inactive and TAG inh -5.
COc1ccc(OC)c(NC(=O)C2(C)CCN2C(=O)C2(c3ccccc3)CCCC2)c1 (centres undefined) was read as TAG inh 19.
`O=S(=O)(CS(=O)(=O)c1ccc(Cl)cc1)c1ccc(Cl)cc1` gave beta cell repl 0, CHT allo act inactive, CHT block inactive and TAG inh -5.
`CCC1CCc2sc(C(=O)NCC(c3ccc(OC)cc3)N3CCCC3)cc2C1` (centres undefined) gave beta cell repl -6, CHT allo act inactive, CHT block inactive, TAG inh 29, CHT act confirm 22* and HEK293 MP dye inactive.
For CC(C)Cn1c(/C=C/c2ccccc2)nc2ccccc21 the results were beta cell repl 0, CHT allo act inactive, CHT block inactive, CHT act confirm 23* and HEK293 MP dye inactive.
For COc1ccccc1C(=O)Nc1ccc2c(c1)nc(CN1CCCCC1)n2C the results were beta cell repl -1, CHT allo act inactive, CHT block inactive and TAG inh -33.
